Reference: PubChem BioAssay (NCATS)
Values joined by “and” are separate entries in the source; they are usually repeats but may differ in a detail not shown here. Equal values may be shown once. Inconclusive results are not listed. Where a structure was tested more than once in an assay, its records may differ in their call. Active and inactive are the calls of the source. Calls come from the whole dose curve; as a rule, active = well fitted curve in the direction sought with a large enough effect; inconclusive = small, poorly fitted or top-dose-only effect, or another doubt; inactive = no such curve, though single readings can be large; an effect the other way counts as inactive or inconclusive. Peptide text beside a SMILES is read from it. * marks the point of attachment. Cbz = O=C(OCc1ccccc1)*

How the values were obtained:
[1] = Viability qHTS for spleen associated tyrosine kinase inhibitor (SYKi) naive MV4-11 cells (AID 1963823); note: nearly all actives have a fitted effect of over 40% in size
Method in brief: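 CellTiter-Glo luminescence, 10 min room-temperature incubation, gave viability. Cells: naive MV4-11 (500/well), treated 72 hr at 37 C, 5% CO2.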

[2] = Viability qHTS for spleen associated tyrosine kinase inhibitor (SYKi) drug resistant MV4-11 cells (AID 1963824); note: nearly all actives have a fitted effect of over 35% in size
Method in brief: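 SYK inhibitor-resistant MV4-11 AML cells, 500 per well, added to predispensed compounds and incubated 72 hr at 37 C, 5% CO2. Viability measured by CellTiter-Glo luminescence after 10 min at room temperature.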

[3] = Quantitative highthroughput screen to assess conditional lethalithy of NOMO1 cells grown in RPMI1640 with untreated serum (RPMI+s) (AID 1963876); note: nearly all actives have a fitted effect of over 35% in size;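 for Viability: 100% = DMSO wells and 0% = empty wells without cells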
Method in brief: (§1)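 Each medium arm—HPLM with 10% dialyzed FBS, or RPMI1640 with 5 mM glucose and 10% untreated or dialyzed FBS—was screened against an 11-point, 3-fold compound titration for 48 h at 37 °C, with CellTiter-Glo luminescence as endpoint.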

[4] = Quantitative highthroughput screen to assess conditional lethalithy of P12 Ichikawa cells grown in Human Plasma-Like Medium with dialyzed fetal bovine serum (HPLM+ds) (AID 1963879); conditions: Potency: viability; note: nearly all actives have a fitted effect of over 35% in size; for Viability: series mostly up to about 46 µM
Method in brief: as §1

[5] = Quantitative highthroughput screen to assess conditional lethalithy of P12 Ichikawa cells grown in RPMI1640 with untreated serum (RPMI+s) (AID 1963881); conditions: Potency: viability; note: nearly all actives have a fitted effect of over 35% in size;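 for Viability: series mostly up to about 46 µM; 100% = DMSO wells and 0% = empty wells without cells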
Method in brief: as §1

[6] = Quantitative highthroughput screen to assess conditional lethalithy of SEM cells grown in RPMI1640 with unreated serum (RPMI+s) (AID 1963883); note: nearly all actives have a fitted effect of over 35% in size;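 for Viability: 100% = DMSO wells and 0% = empty wells without cells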
Method in brief: as §1

[7] = Quantitative highthroughput screen to assess conditional lethalithy of P12 Ichikawa cells grown in RPMI1640 with dialyzed fetal bovine serum (RPMI+ds) (AID 1963880); conditions: Potency: P12-Ichikawa viability; note: nearly all actives have a fitted effect of over 35% in size;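 for Viability: 100% = DMSO wells and 0% = empty wells on each plate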
Method in brief: as §1

[8] = Cellular viability qHTS for adrenocortical cancer (ACC) cell line SW-13 (AID 1963989); conditions: SW-13 ACC cells viability, CellTiter-Glo, 48 h; activity (max response): stronger effect = lower value; note: nearly all actives have a fitted effect of over 65% in size;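 for activity (max response): cells grown in serum-free medium with ITS supplement; % is set by controls: 0 for no effect and ±100 for the full control effect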
Method in brief: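 Compound titrations (up to 46 uM final, in DMSO) were applied to SW-13 cells for 48 h at 37C/5% CO2. Reading used CellTiter-Glo after 20 min at room temperature; fitted curves yielded IC50 and efficacy.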

[9] = Cellular viability qHTS for adrenocortical cancer (ACC) cell line NCI-H295R (AID 1963990); note: nearly all actives have a fitted effect of over 60% in size
Method in brief: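 Readout: CellTiter-Glo luminescence, 20 min RT. Exposure: 48 h, 37C/5% CO2. Cells: NCI-H295R, ITS-DMEM serum-free. Range: up to 46 uM. Analysis: 4PL fit, IC50 plus efficacy.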

[10] = Quantitative highthroughput screen to assess conditional lethalithy of NOMO1 cells grown in Human Plasma-Like Medium with dialyzed fetal bovine serum (HPLM+ds) (AID 1963878); note: nearly all actives have a fitted effect of over 35% in size;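 for Viability: 100% = DMSO wells and 0% = empty wells on each plate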
Method in brief: as §1

[11] = Quantitative highthroughput screen to assess conditional lethalithy of SEM cells grown in Human Plasma-Like Medium with dialyzed fetal bovine serum (HPLM+ds) (AID 1963882); note: nearly all actives have a fitted effect of over 35% in size; for Viability: series mostly up to about 46 µM
Method in brief: as §1

[12] = Quantitative highthroughput screen to assess conditional lethalithy of SEM cells grown in RPMI1640 with dialyzed fetal bovine serum (RPMI+ds) (AID 1963884); note: nearly all actives have a fitted effect of over 35% in size;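 for Viability: series mostly up to about 46 µM; 100% = DMSO control wells and 0% = empty wells without cells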
Method in brief: as §1

[13] = Quantitative highthroughput screen to assess conditional lethalithy of NOMO1 cells grown in RPMI1640 with dialyzed fetal bovine serum (RPMI+ds) (AID 1963877); note: nearly all actives have a fitted effect of over 30% in size;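 for Viability: series mostly up to about 46 µM; 100% = DMSO control wells and 0% = empty wells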
Method in brief: as §1
Potency is the fitted concentration of half-maximal effect.

| SMILES | Potency [1] | Potency [2] | Potency [3] | Potency [4] | Potency [5] | Potency [6] | Potency [7] | activity (max response) [8] | Potency [9] | Potency [10] | Potency [11] | Potency [12] | Potency [8] | Potency [13] |
| --- | --- | --- | --- | --- | --- | --- | --- | --- | --- | --- | --- | --- | --- | --- |
| CN1CCC(=C2c3ccccc3CCc3sccc32)CC1 | 14.8 µM (active) | 18.6 µM (active) | inactive | inactive | inactive | inactive | – | – | – | – | – | – | – | – |
| CCCc1cc(=O)[nH]c(=S)[nH]1 | inactive | inactive | 9350 nM (active) | 10500 nM (active) | 14800 nM (active) | – | 16600 nM (active) | 3.86% (inactive) and 14.9% (inactive) | inactive | – | – | – | – | – |
| CCOC(=O)C1=C(O)C(=O)N(Cc2ccccc2)C1 | inactive | inactive | inactive | – | inactive | inactive | – | 4.18% (inactive) | – | inactive | inactive | inactive | – | – |
| Cc1cn(-c2cc(NC(=O)c3ccc(C)c(Nc4nccc(-c5cccnc5)n4)c3)cc(C(F)(F)F)c2)cn1 | inactive and 2.35 µM (active) | inactive and 4.68 µM (active) | 935 nM (active) | 935 nM (active) | 1320 nM (active) | – | 1050 nM (active) | – | inactive | – | – | – | – | – |
| O=C(NC[C@H](O)CO)c1ccncc1Nc1ccc(I)cc1F | 0.235 µM (active) | 0.166 µM (active) | 469 nM (active) | inactive | – | – | – | – | – | – | – | – | – | – |
| CCOC(=O)C1=C(C)NC2=C(C(=O)CC(C)(C)C2)C1c1ccc(-c2ccccc2)cc1 (centres undefined) | 23.5 µM (active) | 18.4 µM (active) and 18.6 µM (active) | inactive | inactive | inactive | – | inactive | -12.6% (inactive) | 10000 nM (active) | – | 18700 nM (active) | – | – | – |
| FC(F)(F)c1ccc(Nc2nc3ccc(Oc4ccnc(-c5ncc(C(F)(F)F)[nH]5)c4)cc3[nH]2)cc1 | 1.64 µM (active) | 4.17 µM (active) | inactive | – | – | 18700 nM (active) | – | – | 11200 nM (active) | inactive | – | 16600 nM (active) | 22.4 µM (active) | – |
| Nc1ccc(C(=O)c2cc3c(ccc4ccccc43)[nH]2)cc1 | 4.28 µM (active) | 4.81 µM (active) | 14800 nM (active) | 2960 nM (active) | 3320 nM (active) | – | 5900 nM (active) | – | 2510 nM (active) | – | 2960 nM (active) | 2960 nM (active) | 2.24 µM (active) | – |
| CC(C)(O)c1cc2nc(-c3cnc(N)nc3)nc(N3CCOCC3)c2s1 | 0.58 µM (active) | 1.16 µM (active) | 1870 nM (active) | 935 nM (active) | – | – | – | – | 1000 nM (active) | – | – | – | 1.26 µM (active) | – |
| CCCCCNC(=O)N1CCC(CN(Cc2ccc(Cl)cc2)Cc2ccc([N+](=O)[O-])s2)C1 (centres undefined) | 20.9 µM (active) | 13.2 µM (active) | inactive | inactive | – | – | inactive | – | – | – | – | – | – | – |
| CN(C)C1CCN(C(=O)c2ccc(NC(=O)Nc3nc(N4CCOCC4)nc(N4CCOCC4)n3)cc2)CC1 | 25.2 nM (active) and 37.2 nM (active) | 35.5 nM (active) and 59 nM (active) | 662 nM (active) | – | – | 166 nM (active) | – | – | – | 23.5 nM (active) | 74.3 nM (active) | 296 nM (active) | 0.316 µM (active) | – |
| COc1cccc([C@@H](C)NCCCc2ccccc2Cl)c1 | 14.8 µM (active) | 14.8 µM (active) | – | inactive | inactive | inactive | inactive | – | – | inactive | inactive | inactive | – | inactive |
| O=C(O)CCCCCC(=O)NN=C1CCCC1 | inactive | inactive | – | – | inactive | inactive | inactive | 2.29% (inactive) | inactive | inactive | inactive | – | – | inactive |
| COc1cccc2c1C(=O)c1c(O)c3c(c(O)c1C2=O)C[C@@](O)(C(=O)CO)C[C@@H]3O[C@H]1C[C@H](N)[C@@H](O)[C@H](C)O1 | 0.0661 µM (active) | 0.0525 µM (active) | – | 2960 nM (active) | 2960 nM (active) | 1480 nM (active) | 2960 nM (active) | – | 8910 nM (active) | 3320 nM (active) | 2640 nM (active) | 2640 nM (active) | – | 2960 nM (active) |
| CCOC(=O)Nc1ccc(NCc2ccc(F)cc2)nc1N | 14.8 µM (active) | 16.6 µM (active) | – | inactive | inactive | – | inactive | -9.42% (inactive) | inactive | inactive | inactive | inactive | – | inactive |
| CN1CCN(CCCN2c3ccccc3Sc3ccc(C(F)(F)F)cc32)CC1 | 11.9 µM (active) and 18.6 µM (active) | 6.99 µM (active) and 21.1 µM (active) and 11.8 µM (active) | – | 13200 nM (active) | 11800 nM (active) | inactive | – | – | 23100 nM (active) | 2640 nM (active) | – | inactive | 20.6 µM (active) and 25.1 µM (active) | 2960 nM (active) |
| CC(C)C[C@@H](C=O)NC(=O)[C@H](CC(C)C)NC(=O)[C@H](CC(C)C)NC(=O)OCc1ccccc1 (Cbz-Leu-Leu-Leu-aldehyde) | 0.833 µM (active) | 1.05 µM (active) | – | 2960 nM (active) | 1180 nM (active) | 332 nM (active) | 2640 nM (active) | – | 1260 nM (active) | 1480 nM (active) | 662 nM (active) | 743 nM (active) | 0.794 µM (active) | 2090 nM (active) |
